Data published in PubChem BioAssay (NCI).
Compounds without any hit were thinned out: in the full panel of roughly 83,000, 20% have a hit.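 48-hour exposure, single concentration, 96-well plates; percent growth endpoint where 0 means no net growth. Active: below 10.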 Unmarked numbers belong to inactive results. Calls of active or inactive are those of the source.

Legend:
Experiment in all cases: NCI-60 one-dose screen, 48 h (100 = growth as untreated, 0 = no growth, -100 = all killed)
Details in all cases: 10 µM
NCI-H23 lung = system: NCI-H23 lung
NCI-H226 lung = system: NCI-H226 lung
NCI-H322M lung = system: NCI-H322M lung
HOP-62 NSCLC = system: HOP-62 NSCLC
NCI-H460 lung = system: NCI-H460 lung
HOP-92 NSCLC = system: HOP-92 NSCLC
NCI-H522 lung = system: NCI-H522 lung
A549/ATCC NSCLC = system: A549/ATCC NSCLC
786-0 renal = system: 786-0 renal
COLO 205 colon = system: COLO 205 colon
DU-145 prostate = system: DU-145 prostate
K-562 leukemia = system: K-562 leukemia
MALME-3M melanoma = system: MALME-3M melanoma
MDA-MB-231 breast = system: MDA-MB-231 breast
RXF 393 renal = system: RXF 393 renal
SF-268 CNS = system: SF-268 CNS
SF-295 CNS = system: SF-295 CNS
SF-539 CNS = system: SF-539 CNS
UACC-257 melanoma = system: UACC-257 melanoma
M14 melanoma = system: M14 melanoma

Compound	growth (NCI-H23 lung)	growth (NCI-H226 lung)	growth (NCI-H322M lung)	growth (HOP-62 NSCLC)	growth (NCI-H460 lung)	growth (HOP-92 NSCLC)	growth (NCI-H522 lung)	growth (A549/ATCC NSCLC)	growth (786-0 renal)	growth (COLO 205 colon)	growth (DU-145 prostate)	growth (K-562 leukemia)	growth (MALME-3M melanoma)	growth (MDA-MB-231 breast)	growth (RXF 393 renal)	growth (SF-268 CNS)	growth (SF-295 CNS)	growth (SF-539 CNS)	growth (UACC-257 melanoma)	growth (M14 melanoma)
COc1ccc(NC(=O)c2sc3nc4c(cc3c2N)C(O)CCC4)cc1 (stereo not drawn)	98.5%	101%	30.6%	117%	48.3%	85.2%	99.8%	70%	94.8%	110%	93.3%	80.6%	122%	116%	102%	99.7%	82.4%	111%	97.4%	101%
CN1CCN(c2nc(-c3cccnc3)nc3sc4c(c23)CCCCCC4)CC1	93.7%	93.1%	99.3%	85.5%	98%	-2.98% (active)	103%	91.2%	92.8%	102%	98.9%	13.6%	106%	78.9%	79.4%	80.3%	75.6%	93.3%	102%	101%
CCc1ccc(-c2nnc(COc3ccc(-c4nc5cc(Cl)c(Cl)cc5[nH]4)cc3OC)o2)cc1	67.8%	103%	83.6%	102%	24.5%	72.2%	82.8%	39.3%	77.1%	57.1%	66.6%	15.5%	57.9%	58%	46%	99.1%	88.2%	26.1%	91.4%	52.6%
Cc1cc(O)c(C2=NN(c3ccc(S(N)(=O)=O)cc3)C(c3ccc(N(C)C)cc3)C2)c(C)c1Cl (stereo not drawn)	79.3%	88.8%	97.6%	107%	47.1%	45.5%	39.7%	40.8%	95.6%	76.2%	75.2%	25%	157%	103%	93.4%	72.1%	6.34% (active)	91.6%	97.6%	89.3%
CCC(CCNc1cc(OC)cc2cccnc12)CN1C(=O)c2ccccc2C1=O (stereo not drawn)	91.3%	98.9%	112%	102%	138%	93%	87.5%	105%	104%	113%	118%	101%	132%	96%	117%	98.7%	106%	106%	119%	117%
COC(=O)c1c(C)nc(Nc2nc3ccccc3s2)nc1-c1ccc(Cl)cc1Cl	103%	102%	106%	97%	106%	107%	96.1%	107%	104%	110%	113%	91.2%	97.1%	99.1%	107%	101%	93.3%	103%	111%	101%
CC(=O)OC1Oc2ccccc2-c2oc(=O)c(-c3ccc(F)cc3)cc21 (stereo not drawn)	92.5%	91.9%	107%	101%	94.4%	112%	42.5%	57.8%	95.4%	108%	92.4%	87.7%	99.5%	73.1%	–	81.4%	89.1%	86.4%	58.6%	100%
Cc1cc(C(C)(C)CC(C)(C)C)ccc1OCCOCC[N+](C)(C)Cc1ccccc1	-20% (active)	-18% (active)	20.6%	-83.5% (active)	-72.2% (active)	-72.5% (active)	-50.1% (active)	36.7%	-19.4% (active)	-81.6% (active)	22.4%	-53.8% (active)	-35.5% (active)	-67.7% (active)	–	-69.7% (active)	-14.3% (active)	-82.6% (active)	22.9%	-83.2% (active)
